The record followed here is PubChem BioAssay (NCATS).

Unmarked numbers belong to inactive results. Records with an inconclusive call do not appear. Calls of active or inactive are those of the source. Unless noted, calls come from the whole dose curve; as a rule, active = well fitted curve in the direction sought with a large enough effect; inconclusive = small, poorly fitted or top-dose-only effect, or another doubt; inactive = no such curve, though single readings can be large; an effect the other way counts as inactive or inconclusive.

Assay [1] has as its target Rap guanine nucleotide exchange factor 3 (Homo sapiens) (UniProt O95398). Briefly: Confirmatory qHTS for agonist of cAMP-regulated guanine nucleotide exchange factor 3 (EPAC1) (AID 1645881;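 note: EPAC1 catalysed release of BODIPY-GDP from Rap1B seen as fluorescence loss; 100% = effect of cAMP agonist control; nearly all actives have a fitted effect of over 75% in size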). (In general: qHTS replaces the single test concentration by a dilution series.)
The target in assay [2] is Rap guanine nucleotide exchange factor 4 (Homo sapiens) (UniProt Q8WZA2). The assay is described as follows: Confirmatory qHTS for agonist of cAMP-regulated guanine nucleotide exchange factor 4 (EPAC2) (AID 1645884).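 Note: nucleotide exchange releases bodipy-GDP from Rap1 and this lowers its fluorescence; % is set by controls: 0 for no effect and ±100 for the full control effect; nearly all actives have a fitted effect of over 65% in size.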
Rap guanine nucleotide exchange factor 4 (Homo sapiens), sequence (Q8WZA2 whole entry, looked up): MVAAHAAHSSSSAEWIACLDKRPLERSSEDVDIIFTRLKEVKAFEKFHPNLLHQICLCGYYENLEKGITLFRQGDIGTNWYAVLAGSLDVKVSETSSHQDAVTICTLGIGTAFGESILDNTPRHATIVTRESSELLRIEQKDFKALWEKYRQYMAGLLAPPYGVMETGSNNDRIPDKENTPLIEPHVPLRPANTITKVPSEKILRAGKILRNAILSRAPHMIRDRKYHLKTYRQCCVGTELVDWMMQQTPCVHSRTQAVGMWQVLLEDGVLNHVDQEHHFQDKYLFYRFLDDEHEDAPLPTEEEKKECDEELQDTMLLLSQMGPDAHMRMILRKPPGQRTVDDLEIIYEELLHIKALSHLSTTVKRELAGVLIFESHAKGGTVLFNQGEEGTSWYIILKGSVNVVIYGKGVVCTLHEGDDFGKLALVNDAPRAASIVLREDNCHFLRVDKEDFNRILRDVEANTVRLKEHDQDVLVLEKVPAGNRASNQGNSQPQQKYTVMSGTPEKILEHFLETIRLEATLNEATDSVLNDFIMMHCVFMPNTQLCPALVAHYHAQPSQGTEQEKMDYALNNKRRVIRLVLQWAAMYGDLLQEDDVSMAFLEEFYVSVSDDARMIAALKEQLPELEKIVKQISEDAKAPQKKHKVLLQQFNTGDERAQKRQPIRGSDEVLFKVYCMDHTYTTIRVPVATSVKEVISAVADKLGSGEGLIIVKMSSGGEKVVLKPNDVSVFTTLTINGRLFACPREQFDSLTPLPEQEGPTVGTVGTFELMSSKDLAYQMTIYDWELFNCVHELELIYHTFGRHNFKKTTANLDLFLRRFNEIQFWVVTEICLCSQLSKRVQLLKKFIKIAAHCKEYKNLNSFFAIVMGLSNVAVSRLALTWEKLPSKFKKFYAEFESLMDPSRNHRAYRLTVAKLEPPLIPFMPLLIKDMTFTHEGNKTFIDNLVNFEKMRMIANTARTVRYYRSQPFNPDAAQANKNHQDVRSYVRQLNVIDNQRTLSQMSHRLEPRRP
For assay [3] the target is unchanged. The assay is described as follows: Confirmatory qHTS for antagonist of cAMP-regulated guanine nucleotide exchange factor 4 (EPAC2) (AID 1645885). Note: % is set by controls: 0 for no effect and ±100 for the full control effect; nearly all actives have a fitted effect of over 25% in size.
In assay [4] the target is Rap guanine nucleotide exchange factor 3 (Homo sapiens) (UniProt O95398). The assay is described as follows: Counterscreen qHTS for agonist of cAMP-regulated guanine nucleotide exchange factor 3 (EPAC1) (AID 1645889). Note: % of control where 0% means no effect; nearly all actives have a fitted effect of over 40% in size. The essentials: (§1)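 Rap1B–BODIPY-GDP (250 nM) with 50 uM GDP; compounds pin-transferred to 9.74 nM–152 uM final (activator) or from 7.32 nM upwards (inhibitor). Fluorescence Ex/Em 480/540 nm read at 5 and 30 min, then after adding cAMP or buffer, at room temperature.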
Rap guanine nucleotide exchange factor 3 (Homo sapiens), sequence (O95398 whole entry, looked up): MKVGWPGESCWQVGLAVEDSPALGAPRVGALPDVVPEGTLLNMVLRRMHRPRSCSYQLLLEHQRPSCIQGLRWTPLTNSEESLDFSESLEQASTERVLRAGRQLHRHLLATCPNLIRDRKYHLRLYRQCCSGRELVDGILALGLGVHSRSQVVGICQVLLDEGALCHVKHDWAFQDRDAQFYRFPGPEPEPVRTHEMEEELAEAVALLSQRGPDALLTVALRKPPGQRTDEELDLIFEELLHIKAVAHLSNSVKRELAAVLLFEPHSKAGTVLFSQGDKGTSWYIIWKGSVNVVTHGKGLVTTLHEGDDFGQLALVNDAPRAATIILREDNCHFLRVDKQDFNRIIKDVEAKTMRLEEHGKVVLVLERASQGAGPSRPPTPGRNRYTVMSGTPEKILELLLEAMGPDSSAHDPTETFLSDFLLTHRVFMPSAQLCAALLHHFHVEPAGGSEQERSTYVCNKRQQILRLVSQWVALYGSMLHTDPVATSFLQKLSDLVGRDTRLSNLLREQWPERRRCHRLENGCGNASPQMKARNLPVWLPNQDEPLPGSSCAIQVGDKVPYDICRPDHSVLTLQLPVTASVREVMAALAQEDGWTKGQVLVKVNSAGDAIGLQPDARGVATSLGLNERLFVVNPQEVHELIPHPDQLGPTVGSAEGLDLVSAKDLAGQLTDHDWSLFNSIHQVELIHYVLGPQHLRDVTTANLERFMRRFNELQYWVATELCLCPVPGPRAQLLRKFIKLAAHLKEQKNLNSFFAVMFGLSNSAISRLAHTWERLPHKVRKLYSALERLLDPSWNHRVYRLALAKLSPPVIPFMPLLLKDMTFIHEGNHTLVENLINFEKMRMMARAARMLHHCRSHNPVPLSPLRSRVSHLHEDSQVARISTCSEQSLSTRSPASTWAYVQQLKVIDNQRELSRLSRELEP
(A counterscreen serves to expose hits that act by an unwanted route or on another target.)

Assay [5] addresses DNA repair nuclease/redox regulator APEX1 (Homo sapiens) (UniProt P27695). Briefly: qHTS Validation Assay for Inhibitors of the Human Apurinic/apyrimidinic Endonuclease 1 (APE1) (AID 1705;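 note: TAMRA fluorescence gain over two minutes as APE1 cuts a quenched THF abasic duplex; series mostly up to about 57 µM; % is set by controls: 0 for no effect and ±100 for the full control effect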). The essentials:
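qHTS, 1536-well. APE1 + cpd 15 min RT → 50 nM TAMRA/BHQ-2 THF-abasic dsDNA substrate → kinetic fluorescence, 3 reads/60 s; delta(read3−read1) = reaction progress. No-enzyme buffer = negative control.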

A short description of assay [6]: Counterscreen for APE1 Inhibitors: Fluorescent Dye Displacement Validation Assay (AID 1707).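 Note: plate controls were ThO with dsDNA and no compound for no effect and ThO without dsDNA for full effect.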 The essentials:
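Reaction mixture of 250 nM Thiazole Orange and 50 nM double-stranded abasic-site DNA was dispensed, compounds were pin-transferred, and fluorescence was read at endpoint (480 nm ex, 540 nm em). Reduced fluorescence indicated dye displacement by DNA binding.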

Assay [7] deals with Endonuclease 4 (Escherichia coli (strain K12)) (UniProt P0A6C1). Briefly: Counterscreen for APE1 Inhibitors: qHTS Validation Assay for Inhibitors of Endonuclease IV (AID 1708). Note: % is set by controls: 0 for no effect and ±100 for the full control effect. The essentials: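 Conditions: 2 nM enzyme, 50 nM TAMRA/BHQ-2 substrate, pH 7.5 Tris buffer with 2 mM MgCl2, RT. Compound preincubation 15 min; readout three fluorescence reads 60 s apart, third-minus-first.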

A short description of assay [8]: qHTS for differential inhibitors of proliferation of Plasmodium falciparum line 3D7 (AID 1876).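 Note: parasite growth measured after three days of culture; 0% = vehicle wells and -100% = reference inhibitor wells.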
Assay [9] can be described thus: qHTS for differential inhibitors of proliferation of Plasmodium falciparum line Dd2 (AID 1882).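 Note: series mostly up to about 29 µM; plate controls were DMSO vehicle for no effect and 0.29 µM artemisinin for full effect; nearly all actives have a fitted effect of over 65% in size.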 To be noted: Potency: Plasmodium falciparum Dd2 proliferation inhibition. The essentials: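 SYBR Green DNA fluorescence (ex 485, em 535 nm) after overnight lysis quantifies parasite growth; compound exposure lasted 72 h at 37 C on infected red cells at 2.5% hematocrit, 0.3% parasitemia (final). Artemisinin 0.29 uM and vehicle wells define normalization.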

Assay [10] can be described thus: qHTS for differential inhibitors of proliferation of Plasmodium falciparum line W2 (AID 1883).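 Note: potency is the fitted concentration of half-maximal effect; parasites grown with compound for 72 h before lysis and staining.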 To be noted: Potency: Plasmodium falciparum W2 proliferation inhibition.
Assay [11] addresses ATP-dependent DNA helicase Q1 (Homo sapiens) (UniProt P46063). The assay is described as follows: qHTS Validation Assay for Inhibitors of RecQ-Like Dna Helicase 1 (RECQ1) (AID 2353).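 Note: plate controls were DMSO vehicle for no effect and enzyme-free control for full effect.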 The method, boiled down: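 RECQ1T1 50 nM; forked duplex (20 bp + 30-nt ss tails) 200 nM, ATP 2 mM final; pH 8.0, 2 mM MgCl2, 2.5 ug/ml poly(dI-dC); 15 min compound preincubation; discontinuous kinetic read over 2 h at RT.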

Assay [12] deals with RecQ-like DNA helicase BLM (Homo sapiens) (UniProt P54132). Briefly: qHTS Validation Assay for Inhibitors of Bloom's syndrome helicase (BLM) (AID 2364).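 Note: plate controls were DMSO vehicle for no effect and enzyme-free control for full effect.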 The essentials: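 50 nM BLM preincubated 15 min at room temperature with compound in pH 8.0 Tris buffer containing 2.5 ug/ml poly(dI-dC); started with 200 nM TAMRA/BHQ-2 forked duplex and 2 mM ATP (final). Unwinding read as TAMRA fluorescence increase, two reads 2 h apart.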
RecQ-like DNA helicase BLM (Homo sapiens), sequence (P54132 whole entry, looked up): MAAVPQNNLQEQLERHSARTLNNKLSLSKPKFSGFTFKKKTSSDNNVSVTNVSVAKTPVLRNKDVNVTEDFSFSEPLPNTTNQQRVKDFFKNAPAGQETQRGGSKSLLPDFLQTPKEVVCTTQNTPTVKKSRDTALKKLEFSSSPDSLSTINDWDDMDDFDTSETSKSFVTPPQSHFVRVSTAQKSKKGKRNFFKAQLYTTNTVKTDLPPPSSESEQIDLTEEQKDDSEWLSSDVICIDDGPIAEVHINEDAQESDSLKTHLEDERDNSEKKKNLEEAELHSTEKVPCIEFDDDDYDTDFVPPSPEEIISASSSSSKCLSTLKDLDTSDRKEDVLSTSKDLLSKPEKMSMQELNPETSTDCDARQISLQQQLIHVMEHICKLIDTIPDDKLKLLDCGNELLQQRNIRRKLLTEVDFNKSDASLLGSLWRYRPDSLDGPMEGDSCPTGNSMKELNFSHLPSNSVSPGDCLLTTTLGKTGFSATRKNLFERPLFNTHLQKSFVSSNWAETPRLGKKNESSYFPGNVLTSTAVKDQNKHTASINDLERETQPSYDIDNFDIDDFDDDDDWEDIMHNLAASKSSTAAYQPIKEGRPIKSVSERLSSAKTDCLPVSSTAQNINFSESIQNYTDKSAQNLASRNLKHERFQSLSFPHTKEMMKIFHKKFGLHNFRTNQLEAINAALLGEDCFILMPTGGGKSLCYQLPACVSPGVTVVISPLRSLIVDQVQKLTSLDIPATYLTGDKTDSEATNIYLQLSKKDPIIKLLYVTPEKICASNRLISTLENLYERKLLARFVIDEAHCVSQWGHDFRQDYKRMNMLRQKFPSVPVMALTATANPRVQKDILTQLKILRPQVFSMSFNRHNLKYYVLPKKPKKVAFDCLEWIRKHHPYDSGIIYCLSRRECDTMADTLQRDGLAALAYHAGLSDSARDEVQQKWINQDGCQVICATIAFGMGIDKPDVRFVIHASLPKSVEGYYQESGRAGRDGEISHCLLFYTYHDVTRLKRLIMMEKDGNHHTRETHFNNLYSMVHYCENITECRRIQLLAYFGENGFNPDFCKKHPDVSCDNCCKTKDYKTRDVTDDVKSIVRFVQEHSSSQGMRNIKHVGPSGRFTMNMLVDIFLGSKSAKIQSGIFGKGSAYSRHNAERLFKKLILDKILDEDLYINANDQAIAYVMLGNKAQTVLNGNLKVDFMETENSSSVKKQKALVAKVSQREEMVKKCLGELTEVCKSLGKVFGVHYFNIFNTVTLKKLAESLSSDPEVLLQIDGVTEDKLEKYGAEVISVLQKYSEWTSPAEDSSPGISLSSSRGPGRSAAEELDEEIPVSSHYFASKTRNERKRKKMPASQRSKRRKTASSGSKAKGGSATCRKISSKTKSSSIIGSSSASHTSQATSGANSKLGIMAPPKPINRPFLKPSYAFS

The nature of assay [13]: Validation screen for inhibitors of Lassa infection (AID 463096; calls by dose curve; note: % is set by controls: 0 for no effect and ±100 for the full control effect).
Assay [14] is described as follows: Validation screen for small molecules that induce DNA re-replication in MCF 10A normal breast cells (AID 463097). Note: 0% is about no effect; nearly all actives have a fitted effect of over 60% in size. The essentials:
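Image-based qHTS: normal breast cells are incubated with compound for 48 hr, stained with Hoechst, and scanned for total nuclear fluorescence. Compounds raising the fraction of nuclei with elevated DNA content count as re-replication inducers.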

Assay [15] is described as follows: Quantitative high throughput screen for delayed death inhibitors of the malarial parasite plastid, 96 hour incubation (AID 488745). Note: series mostly up to about 29 µM; % is set by controls: 0 for no effect and ±100 for the full control effect; nearly all actives have a fitted effect of over 70% in size. The method, boiled down: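 Decreased firefly luciferase luminescence indicates inhibited growth of reporter-integrated P. falciparum after two generations (96 h, 37 C, 5% CO2). Infected erythrocytes at 0.1% parasitemia, 2% hematocrit, in Albumax-supplemented RPMI 1640.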

Assay [16] addresses M-phase phosphoprotein 8 (Homo sapiens) (UniProt Q99549). The assay is described as follows: qHTS Validation Assay for Inhibitors for MPP8 Chromodomain Interactions with Methylated Histone Tails (AID 488949).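 Note: 50 nM MPP8 with 50 nM peptide preformed then compounds added for 30 min; AlphaScreen signal from MPP8 chromodomain bound to biotinylated H3K9me3 peptide; top concentration of the series differs between compounds; % is set by controls: 0 for no effect and ±100 for the full control effect; nearly all actives have a fitted effect of over 55% in size.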 The essentials: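 50 nM MPP8 + 50 nM b-H3K9me3 peptide, PBS pH 7.4/0.01% Tween-20, 30 min RT; + cpd 30 min RT; + AlphaScreen donor/Ni-chelate acceptor beads 10 ug/mL final, 30 min dark; luminescence read.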

Assay [17] concerns the target Transient receptor potential cation channel subfamily V member 1 (Homo sapiens) (UniProt Q8NER1). Briefly: HTS Assay for Compounds that Act as Enhancers of the Vanilloid Receptor 1 (AID 488979). Note: 0% is about no effect. The method, boiled down:
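TRPV1 cells loaded with Fluo-8 calcium dye; compound added and Ca2+ signal (ex 480/em 520 nm) followed 3 min, then capsaicin at EC20 added and read 2 more min to detect enhancement.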

Assay [18] deals with Thyrotropin receptor (Homo sapiens) (UniProt P16473). The assay is described as follows: qHTS Assay for Antagonists of the Thyroid Stimulating Hormone Receptor (AID 488980). Note: series mostly up to about 58 µM; 0% is about no effect. The method, boiled down:
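Readout is cAMP by HTRF competition between cellular cAMP and cAMP-d2 for a cryptate-labelled antibody. Antagonism was assessed in TSHR-transfected HEK293 cells stimulated with 4 nM TSH (EC80, final) in the presence of RO 20-1724.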

Assay [19] deals with Galactokinase (Homo sapiens) (UniProt P51570). Briefly: qHTS Validation Assay for Inhibitors of Human Galactokinase (GALK) (AID 493189). Note: 0% is about no effect. The method, boiled down:
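5 nM GALK / 100 uM galactose / 35 uM ATP, 20 mM HEPES pH8.0, 5 mM MgCl2, 60 mM NaCl, 1 mM DTT, 0.01% BSA (final). RT 1 h; Kinase-Glo Plus luminescence.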

Assay [20] is described as follows: Validation screen for small molecules that induce DNA re-replication in SW480 colon adenocarcinoma cells (AID 504364). Note: 0% is about no effect. The essentials:
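Image-based DNA content read-out: Hoechst stain 40 min, total nuclear fluorescence intensity (ex 405 nm, em 500-530 nm) after 48 h compound exposure of 250 SW480 cells/well at 37 C, 5% CO2, versus DMSO vehicle.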

Assay [21] addresses Rap guanine nucleotide exchange factor 3 (Homo sapiens) (UniProt O95398). The assay is described as follows: Counterscreen qHTS for antagonist of cAMP-regulated guanine nucleotide exchange factor 3 (EPAC1) (AID 1645888).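 Note: fluorescence loss as bound BODIPY-GDP is released from Rap1B; % of control where 0% means no effect.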 The method, boiled down: as §1

ATP-dependent DNA helicase Q1 (Homo sapiens), sequence (P46063 whole entry, looked up): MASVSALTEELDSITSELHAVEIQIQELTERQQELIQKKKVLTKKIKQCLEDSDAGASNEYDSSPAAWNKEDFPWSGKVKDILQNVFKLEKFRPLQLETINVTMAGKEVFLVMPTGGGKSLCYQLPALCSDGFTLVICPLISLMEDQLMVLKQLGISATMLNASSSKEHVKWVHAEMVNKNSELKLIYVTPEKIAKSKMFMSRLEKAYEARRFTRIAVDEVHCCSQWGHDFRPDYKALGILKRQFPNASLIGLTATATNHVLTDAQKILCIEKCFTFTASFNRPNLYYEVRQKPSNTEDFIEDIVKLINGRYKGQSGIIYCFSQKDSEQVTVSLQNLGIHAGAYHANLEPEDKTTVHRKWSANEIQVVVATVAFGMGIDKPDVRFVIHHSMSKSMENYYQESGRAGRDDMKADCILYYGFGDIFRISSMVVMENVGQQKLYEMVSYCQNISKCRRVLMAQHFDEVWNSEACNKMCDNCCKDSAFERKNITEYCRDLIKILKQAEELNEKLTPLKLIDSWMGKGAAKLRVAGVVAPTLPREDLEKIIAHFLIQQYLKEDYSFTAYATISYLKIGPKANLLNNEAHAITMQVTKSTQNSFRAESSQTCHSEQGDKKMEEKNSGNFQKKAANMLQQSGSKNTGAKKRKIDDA
DNA repair nuclease/redox regulator APEX1 (Homo sapiens), sequence (P27695 whole entry, looked up): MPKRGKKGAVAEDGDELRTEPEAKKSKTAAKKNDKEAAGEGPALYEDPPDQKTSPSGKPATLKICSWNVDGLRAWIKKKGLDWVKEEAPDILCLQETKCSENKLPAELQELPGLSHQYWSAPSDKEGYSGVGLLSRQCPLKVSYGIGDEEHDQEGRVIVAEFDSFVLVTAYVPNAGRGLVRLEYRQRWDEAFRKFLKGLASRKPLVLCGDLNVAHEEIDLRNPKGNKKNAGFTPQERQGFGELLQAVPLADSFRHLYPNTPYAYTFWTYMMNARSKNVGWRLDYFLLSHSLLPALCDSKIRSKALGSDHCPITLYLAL
Thyrotropin receptor (Homo sapiens), sequence (P16473 whole entry, looked up): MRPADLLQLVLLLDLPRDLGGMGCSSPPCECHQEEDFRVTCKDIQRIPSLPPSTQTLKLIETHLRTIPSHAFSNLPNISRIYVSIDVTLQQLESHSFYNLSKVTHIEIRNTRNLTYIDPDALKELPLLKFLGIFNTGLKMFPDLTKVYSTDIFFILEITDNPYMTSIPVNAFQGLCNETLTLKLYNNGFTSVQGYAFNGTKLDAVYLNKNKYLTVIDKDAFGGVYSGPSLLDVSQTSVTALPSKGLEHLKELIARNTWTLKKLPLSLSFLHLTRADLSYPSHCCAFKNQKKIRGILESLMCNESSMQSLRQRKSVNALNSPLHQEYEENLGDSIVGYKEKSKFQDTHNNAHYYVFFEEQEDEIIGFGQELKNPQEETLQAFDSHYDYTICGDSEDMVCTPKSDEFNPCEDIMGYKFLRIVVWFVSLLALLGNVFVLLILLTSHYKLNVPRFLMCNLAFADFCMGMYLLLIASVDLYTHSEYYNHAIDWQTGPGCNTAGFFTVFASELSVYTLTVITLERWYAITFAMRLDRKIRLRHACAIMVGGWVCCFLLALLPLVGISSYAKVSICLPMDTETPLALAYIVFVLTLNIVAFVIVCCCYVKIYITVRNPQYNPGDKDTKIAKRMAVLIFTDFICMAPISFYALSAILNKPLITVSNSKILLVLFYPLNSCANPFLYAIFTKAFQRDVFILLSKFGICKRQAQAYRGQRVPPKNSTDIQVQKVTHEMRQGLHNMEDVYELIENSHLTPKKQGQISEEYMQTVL

Regarding `COc1ccc(-n2nnnc2C(c2ccccc2OC(F)(F)F)N2CCC(n3c(=O)[nH]c4ccccc43)CC2)cc1` (centres undefined), in assay [1], the Potency result is “inactive”. Besides, the activation in [2] was 2.83% [at 17.1 µM, percent relative to cAMP agonist control]; in assay [4] it was 2.08% [at 30.8 µM]. In assay [3], the activity change, negative = inhibition was -5.88% [at 12.7 µM].

As to `C[C@]12CC[C@@H](O)CC1CCC1C2CC[C@]2(C)C(=O)CC[C@@H]12` (some centres undefined), the Potency entry in [5], in [7], in [8], in assay [9], in assay [13] and in assay [14] was “inactive” throughout. For the same compound, the Potency entry in assay [15] and in assay [16] was “inactive” throughout. Moreover, the compound was called inactive in [6], in [11], in [12], in assay [17], in assay [18] and in [19]. The call in [20] was inactive. Moreover, the Potency in assay [10] is 10 µM (active).

On to `CCCCN1C(=O)/C(=C\c2ccco2)C(=O)N(CCc2ccccc2)C1=O`, for which the Potency result in assay [1], in assay [2], in [3] and in [4] was “inactive” in each case. Moreover, the compound was classed as inactive in assay [21].

Turning to `CCn1nc(/C=C/c2ccccc2)nc2c(=O)n(C)c(=O)nc1-2`, the Potency result in assay [1], in assay [2] and in assay [4] was “inactive” each time. For the same compound, the call in assay [21] was inactive.

Turning to `O=C1NC(=O)N(CCc2ccc(F)cc2)C(=O)/C1=C/c1ccco1`, the Potency result in [1] was “inactive”. The activation in [2] is 1.5% [at 17.1 µM, percent relative to cAMP agonist control]; in assay [4], 10.6% [at 30.8 µM]. Moreover, the activity change, negative = inhibition is -8.03% [at 12.7 µM] in assay [3] and -2.28% [at 30.8 µM] in [21].

For `COc1cccc(C(c2nnnn2Cc2ccccc2)N2CCC(n3c(=O)[nH]c4ccccc43)CC2)c1OC` (centres undefined), the Potency result in assay [1] and in assay [2] was “inactive” each time. Also, the call in [21] was inactive.

Regarding `Cc1cc(/C=C2/C(=O)NC(=O)N(Cc3ccco3)C2=O)c(C)n1-c1ccccc1`, in [3], the Potency entry is “inactive”. Further, the call in assay [21] was inactive.
